Screens deposited in PubChem BioAssay by National Center for Advancing Translational Sciences (NCATS).
In the library only some 12% were active in any assay of this set; here they are far more common.
HP1b binding inh: inhibitors of HP1-beta chromodomain binding to methylated histone tails | Potency, µM (doses to about 114 µM), without a hit: at the highest dose activity change, negative = inhibition, hits mostly inhibitors | AID 540317 | AlphaScreen HP1-beta / biotin-H3K9me3 peptide binding | 390,000 compounds, 0.56% hits | P83916; further: potency means the concentration at half of the fitted maximal effect; nearly all actives have a fitted effect of over 70% in size
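HP1-beta protein (50 nM final) preincubated 30 min at room temperature with biotinylated H3(1-18)K9me3 peptide (50 nM) in PBS pH 7.4, 0.01% Tween-20, then compound added for 30 min. AlphaScreen streptavidin donor/nickel chelate acceptor beads (10 ug/mL final), 30 min dark, luminescence read.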
JMJD2A Tudor inh: JMJD2A Tudor domain (human) inhibition | 390,000 compounds, 4.4% hits | O75164 | AlphaScreen JMJD2A-Tudor / H3K4me3 peptide binding | Potency, µM (top dose mostly 114 µM), for the others: top-dose activity change, negative = inhibition, hits mostly inhibitors; further: potency means the concentration at half of the fitted maximal effect; on the % scale 0 is the no-effect control and ±100 the full control effect; nearly all actives have a fitted effect of over 50% in size
BAZ2B block: BAZ2B (human) inhibition; Q9UIF8; AlphaScreen BAZ2B-H3K14Ac peptide displacement; Potency, µM (highest dose often 114 µM), inactives show at the highest dose activity change, negative = inhibition, most hits filed as inhibitors; 360,000 compounds, 4.4% hits; AID 504333; further: potency means the concentration at half of the fitted maximal effect; on the % scale 0 is the no-effect control and ±100 the full control effect; nearly all actives have a fitted effect of over 60% in size
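Complex of BAZ2B and biotin-H3K14Ac (50 nM apiece) forms over 30 min at RT, then faces library compounds up to 110 uM for another 30 min; AlphaScreen beads added, 20 min dark incubation, luminescence read.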
PLK1 PBD block: PLK1 (human) polo-box domain binding inhibition | P53350 | Plk1 PBD binding of FITC phosphopeptide, fluorescence polarization | Potency, µM, without a hit: max response, negative = inhibition, most hits filed as inhibitors | 360,000 compounds, 2.8% hits; further: potency means the concentration at half of the fitted maximal effect; series mostly up to about 57 µM; on the % scale 0 is the no-effect control and ±100 the full control effect; nearly all actives have a fitted effect of over 65% in size
G9a inh: blocks human histone lysine methyltransferase G9a; 350,000 compounds, 8.8% hits; Potency, µM (doses to about 102 µM), without a hit: at the highest dose activity, negative = inhibition, actives largely listed as inhibitors; Q96KQ7; AID 504332; G9a H3K9 monomethylation, AlphaScreen, 2 h; further: potency means the concentration at half of the fitted maximal effect; on the % scale 0 is the no-effect control and ±100 the full control effect; nearly all actives have a fitted effect of over 75% in size
Target sequence (Q96KQ7 913-1193 limits assumed): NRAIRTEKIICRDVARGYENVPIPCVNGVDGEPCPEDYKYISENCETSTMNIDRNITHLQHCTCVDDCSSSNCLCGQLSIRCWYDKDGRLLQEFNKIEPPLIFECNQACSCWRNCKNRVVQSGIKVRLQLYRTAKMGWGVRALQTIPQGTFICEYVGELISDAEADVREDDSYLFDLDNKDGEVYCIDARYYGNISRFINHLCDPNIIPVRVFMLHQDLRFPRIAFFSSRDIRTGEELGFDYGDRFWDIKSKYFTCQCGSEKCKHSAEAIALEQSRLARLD
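Enzyme 20 nM + cpd, 15 min RT; add b-H3K9 pep 500 nM / SAM 20 uM; 2 h RT; anti-H3K9me1 Ab 0.5 ug/mL + SA donor / anti-rabbit acceptor beads 20 ug/mL each, 10 min; AlphaScreen read.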
PI5P4Ka inh: PI5P4K alpha (human) kinase inhibition; PI5P4Kalpha enzyme, ADP-Glo luminescence, 60 min; active compounds read low; P48426; max response, %; 330,000 compounds, 1.2% hits; active means max response of -50% or lower; inconclusive means between -30% and -50%; inactive means -30% or higher; further: value at the top dose of about 77 µM; on the % scale 0 is the no-effect control and ±100 the full control effect
Target sequence (P48426 whole entry, looked up): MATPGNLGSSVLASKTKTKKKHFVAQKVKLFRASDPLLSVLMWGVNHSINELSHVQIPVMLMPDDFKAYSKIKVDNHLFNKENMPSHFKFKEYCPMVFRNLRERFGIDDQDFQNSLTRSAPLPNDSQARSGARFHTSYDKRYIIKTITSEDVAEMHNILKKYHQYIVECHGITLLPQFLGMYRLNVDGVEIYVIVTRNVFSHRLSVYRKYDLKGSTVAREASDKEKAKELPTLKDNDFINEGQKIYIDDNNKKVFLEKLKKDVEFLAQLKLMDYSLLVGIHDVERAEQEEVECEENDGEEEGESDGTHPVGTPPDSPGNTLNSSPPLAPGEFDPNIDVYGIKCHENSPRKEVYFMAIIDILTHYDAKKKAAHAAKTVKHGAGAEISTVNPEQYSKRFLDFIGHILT
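Compounds were pin-transferred onto PI5P4Kalpha and substrate in HEPES pH 7.4 buffer with EGTA, CHAPS and 5% DMSO. ATP (5 microM final) started the reaction, which ran 60 minutes at room temperature before ADP-Glo detection.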
* hit, by the source's call; [ ] = remark or other dose. Unless noted, the call rests on the fitted dose curve; in most records, active means well fitted curve in the direction sought with a large enough effect; inconclusive means small, poorly fitted or top-dose-only effect, or another doubt; inactive means no such curve, though single readings can be large; an effect the other way counts as inactive or inconclusive.

CCCCN1C(=O)C(O)=C(C(C)=O)C1c1ccccc1[N+](=O)[O-] (stereo unspecified) was read as HP1b binding inh 42%, JMJD2A Tudor inh -27%, BAZ2B block inconclusive, PLK1 PBD block -21%, G9a inh inconclusive and PI5P4Ka inh -1.
Screening Cc1cccc(C(=O)NC2(C(F)(F)F)N=C(c3ccccc3)N(C3CCCCC3)C2=O)c1 (stereo unspecified) returned HP1b binding inh 21%, JMJD2A Tudor inh -10%, BAZ2B block -17% and G9a inh 3%[59 µM].
Cc1ccc(-c2csc(N/N=C/c3ccco3)n2)c(C)c1 was read as HP1b binding inh inconclusive, JMJD2A Tudor inh -21%, BAZ2B block -10%, PLK1 PBD block -29%, G9a inh -12%[59 µM] and PI5P4Ka inh 17.
Screening Cc1ccc2c(CC(=O)Nc3nnc(C(C)C)s3)coc2c1C returned HP1b binding inh 61%, JMJD2A Tudor inh -1%, BAZ2B block 0% and G9a inh -2%[59 µM].
For CCn1cnc2sc(C(=O)N(Cc3ccc(N(C)C)cc3)Cc3ccco3)c(C)c2c1=O the results were HP1b binding inh 35µM*, JMJD2A Tudor inh 50µM*, BAZ2B block 45µM*, PLK1 PBD block 4%, G9a inh 16µM* and PI5P4Ka inh -4.
Cc1ccc(S(=O)(=O)N2CCN(C(=O)COC(=O)COc3ccccc3C(C)C)CC2)c(C)c1 was read as HP1b binding inh 63%, JMJD2A Tudor inh -22%, PLK1 PBD block -19% and PI5P4Ka inh 3.
CC1(c2ccccc2)CC(c2ccccc2)=Nc2ccccc2N1 (stereo unspecified) was read as HP1b binding inh 7%, JMJD2A Tudor inh -19%, BAZ2B block inconclusive, PLK1 PBD block 4% and PI5P4Ka inh 3.
`CC[C@@H]1Cn2c(c3nc(-c4cc(Cl)cc(Cl)c4Cl)nc-3n(C)c2=O)N1` gave G9a inh 10%[59 µM].
Screening CC[C@@]12CCCN3CCc4c(n(c5ccccc45)C(=O)C1)[C@H]32 returned G9a inh -22%[0.843 µM].
`CN(C)CCn1c(=O)n(Cc2ccccc2)c(=O)c2c3c(sc21)CCCCC3` gave HP1b binding inh inconclusive, JMJD2A Tudor inh 40µM*, BAZ2B block inconclusive, PLK1 PBD block 5%, G9a inh 50µM* and PI5P4Ka inh 6.
Screening COCCNC(=S)Nc1ccc2nc(N3CCCC3)cc(C)c2c1 returned HP1b binding inh -9%, JMJD2A Tudor inh -18%, BAZ2B block -1%, PLK1 PBD block -8%, G9a inh 71µM* and PI5P4Ka inh 2.
Screening CC1c2ccccc2SC(CCCN(C)C)c2ccccc21 (stereo unspecified) returned HP1b binding inh 9%, JMJD2A Tudor inh -10%, BAZ2B block 1%, PLK1 PBD block 4%, G9a inh 56µM* and PI5P4Ka inh -1.
Cc1cccc(NC(=O)C(C)OC(=O)CNC(=O)C2CCCCC2)c1 (stereo unspecified) was read as PLK1 PBD block -11% and PI5P4Ka inh 2.
CSc1nc(-c2cccs2)c(C#N)c(=O)[nH]1 was read as HP1b binding inh 0%, JMJD2A Tudor inh -6%, BAZ2B block -20%, PLK1 PBD block -15%, G9a inh 45µM* and PI5P4Ka inh inconclusive.
`Cc1cc(C)c(C)c(S(=O)(=O)NCC(=O)NCC2CCCCC2)c1C` gave HP1b binding inh -16%, JMJD2A Tudor inh -20%, BAZ2B block -2%, PLK1 PBD block -14%, G9a inh inconclusive and PI5P4Ka inh -5.
`C/C(=N\Nc1ccc(F)cc1F)c1cccs1` gave BAZ2B block 28% and G9a inh 25µM*.
`COc1ccc(C2C3=C(CC(C)(C)CC3=O)Oc3ncn(CC(C)C)c(=N)c32)cc1` (stereo unspecified) gave HP1b binding inh 32%, JMJD2A Tudor inh -11%, BAZ2B block -36%[57.1 µM], PLK1 PBD block -3%, G9a inh 28%[59 µM] and PI5P4Ka inh -3.
Screening COc1cc(OC)c(OC)cc1CN1CCCC(C(=O)c2sccc2C)C1 (stereo unspecified) returned HP1b binding inh 1%, JMJD2A Tudor inh -31%, BAZ2B block -25%, PLK1 PBD block -6% and PI5P4Ka inh 3.
`Cc1cccc(OCCCCCN2CCOCC2)c1` gave HP1b binding inh 22%, JMJD2A Tudor inh 1%, BAZ2B block -2%, PLK1 PBD block 2%, G9a inh 18%[59 µM] and PI5P4Ka inh 8.
Screening CC(C)CNC(=O)C1CCN(S(=O)(=O)c2ccc3c(c2)OCCO3)CC1 returned HP1b binding inh 39%, JMJD2A Tudor inh 2%, BAZ2B block 9%, PLK1 PBD block -3%, G9a inh 7% and PI5P4Ka inh 4.
CSc1nc(O)c(C(c2ccc(C)cc2)c2c(O)nc(SC)[nH]c2=O)c(=O)[nH]1 was read as HP1b binding inh 15%, JMJD2A Tudor inh -15%, BAZ2B block -21%, PLK1 PBD block inconclusive, G9a inh 40µM* and PI5P4Ka inh -28.
O=[N+]([O-])c1cccc(-c2nc(Oc3ccc(Cl)cc3)c3ccccc3n2)c1 was read as BAZ2B block inconclusive and G9a inh 11µM*.
COc1cc(OC)c2c(-c3ccccc3)cc(=O)oc2c1C(CC(=O)N1CCN(c2ccccc2)CC1)c1ccc2c(c1)OCO2 (stereo unspecified) was read as BAZ2B block inconclusive and G9a inh -49%[59 µM].
Screening Cc1cccc(C)c1NC(=O)C(c1ccccc1)N1CCN(c2ccc(C(F)(F)F)cn2)CC1 (stereo unspecified) returned PLK1 PBD block -3% and PI5P4Ka inh -2.
`Cc1cccc(Nc2nc(N)nc(CCl)n2)c1` gave HP1b binding inh 42%, JMJD2A Tudor inh -3%, BAZ2B block 8%, PLK1 PBD block -7%, G9a inh inconclusive and PI5P4Ka inh 2.
`N[C@H](C(=O)O)[C@H](O)C(=O)O` gave G9a inh 15%[12.7 µM].
